PrP 5UTR inh: inhibition of PrP 5' UTR reporter expression; cell-based PrP 5' UTR mRNA reporter, plate reader; inhibition, % (concentration not given with the values); actives 0.35% (n = 340,000); in the data active means inhibition above about 52%; further: 0 = median of the neutral control wells
PriA SSB inh: blocks PriA binding to SSB C-terminal tail; AlphaScreen SSBct-PriA binding, biotinylated peptide; inhibition, % at 33 µM; actives 0.6% (n = 430,000); AID 1272365; in the data active means inhibition mostly above about 37%, no sharp cut-off; inactive means mostly below about 20%;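 further: plate controls were negative control peptide for no effect and reference peptide for full effect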
Vc quorum ag-1: quorum light induction in luxS cqsA deficient V. cholerae; activation, % at 18.7 µM; V. cholerae BH1578 lux reporter, luminescence, 6 h; AID 588436; actives 0.16% (n = 350,000); in the data active means activation mostly above about 9.7%, no sharp cut-off
PfHsp40 rescue: rescue of PfHsp40-mediated yeast toxicity; S. cerevisiae expressing PfHsp40, growth rescue, ATP luminescence; actives 0.68% (n = 340,000); AID 504582; growth rescue, % at 12.5 µM; in the data active means growth rescue above about 28%, passing the limit was not always enough;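 further: yeast W303a lacking pdr1 and pdr3 grown in galactose medium; growth measured after three days at 30 °C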
PrPC TRFRET: cell surface PrPC inhibition, primary TR-FRET screen. P04156. TR-FRET read-out. inhibition, % at 13.8 µM. actives 0.43% (n = 370,000). AID 720596; in the data active means inhibition above about 24%; further: 0% = median of the test wells and 100% = reference compound wells
SARS 3CLpro inh: SARS-CoV 3CLpro protease inhibition | P0C6X7 | inhibition, % at 6 µM | recombinant SARS-CoV 3CLpro, quenched FRET peptide cleavage | actives 0.14% (n = 290,000); in the data active means inhibition above about 12%
Vc quorum ag-2: inducers of V. cholerae quorum light production without autoinducers; shares compounds with Vc quorum ag-1; V. cholerae BH1578 lux reporter, luminescence, 6 h; activation, % at 50 µM; 620 tested, under 10 active; AID 602243; call rule not given here
HeLa 24h tox: cytotoxicity in HeLa cells at 24 hours; AID 624140; activity change, negative = cytotoxicity, % at 35 µM; shares compounds with Vc quorum ag-1; HeLa viability, CellTiter-Glo ATP luminescence; 25 tested, under 10 active;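 active means signal drop with fitted half-maximal concentration at or below twice the highest valid dose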
Starred values were filed as active, the others as inactive; i = inactive; . = no result given; + = active, no number. Compounds with a hit are over-represented: about 1.6% of the library has one in this group of screens.

SMILES	PrP 5UTR inh	PriA SSB inh	Vc quorum ag-1	PfHsp40 rescue	PrPC TRFRET	SARS 3CLpro inh	Vc quorum ag-2	others
CCCn1nnnc1NCc1ccc(N2CCCC2)cc1	-35.4	8.6	+	-0.7	-2.7	-0.1	.	HeLa 24h tox=4.2
CCCc1ccc2oc(C(=O)N(Cc3ccncc3)CC3CCCO3)c(C)c2c1 (stereo unspecified)	-32.3	-16.9	12.5	2.1	9.8	-3.6	0.4
COc1ccc(S(=O)(=O)Nc2nc(CCC(=O)NCCc3ccc(F)cc3)cs2)cc1	.	-10.0	.	.	.	.	.
O=C1CC(c2ccc(O)cc2)Oc2cc(O)cc(O)c21 (stereo unspecified)	-20.4	-13.2	i	1.4	1.4	-2.5	.
O=C(Nc1ccc(Cl)c(Cl)c1)Nc1ccccc1C(=O)O	-53.9	-24.4	13.3	2.0	-0.4	6.2	0.1
C/C(=N\NC(=O)c1cccc2ccccc12)c1cccnc1	-17.9	.	-1.7	-1.3	1.6	2.1	.
Cc1ccccc1-c1nc2scc(CCNC(=O)c3cccc([N+](=O)[O-])c3)n2n1	.	10.0	.	.	.	.	.
COc1cc(NC(=O)CSc2nc3c(c(=O)[nH]2)CN(Cc2ccccc2)CC3)cc(OC)c1	.	2.0	.	.	.	.	.
Cc1ccc2nc(NCCc3ccccc3)c3nncn3c2c1	-19.4	-11.1	111.2*	-1.4	3.7	0.8	1.3
O=C(CNC(=O)c1cccc(S(=O)(=O)N2CCc3ccccc32)c1)Nc1ccc(F)c(F)c1F	-14.3	-0.7	12.5	-0.2	5.9	.	5.5
COCCN(Cc1ccoc1)S(=O)(=O)c1ccc2oc(=O)n(C)c2c1	.	-3.0	.	.	.	.	.
CC1CCc2cc(F)ccc2N1C(=O)CN1CCN(c2cccc(Cl)c2)C1=O (stereo unspecified)	.	-9.0	.	.	.	.	.
c1ccc(NC(c2ccccc2)c2ccncc2)cc1 (stereo unspecified)	3.9	-6.6	-2.1	-0.7	-3.9	-6.9	.
CCN(CC(=O)Nc1ccccc1C(F)(F)F)C(=O)CN1C(=O)NC(C)(c2ccc3ccccc3c2)C1=O (stereo unspecified)	-15.3	-3.2	21.4*	0.6	-1.2	.	0.0
COC(=O)c1ccccc1NC(=O)C1CC=CCC1C(=O)O (stereo unspecified)	-26.0	-6.5	i	-0.8	2.1	2.3	.
ON=Cc1ccc2ccccc2n1	.	-15.8	.	.	.	.	.
CCS(=O)(=O)NCc1nccc(N(C)C)n1	.	-1.0	.	.	.	.	.
NC(=O)c1ccccc1NC(=O)C1CCN(c2cc(C3CC3)ncn2)CC1	.	1.0	.	.	.	.	.
CC(=NNc1nc(N2CCCCC2)nc(N2CCOCC2)n1)c1cccs1	.	-6.3	.	.	.	.	.
CCCNC(=O)COC(=O)/C=C/c1ccc(C)o1	-7.2	1.3	+	-0.7	-6.5	1.7	i
N#Cc1nc(-c2ccccc2F)oc1N1CCCCC1	-18.4	13.5	1.2	1.4	-1.7	-0.8	.
Nc1c(Cl)ncnc1NCCO	-32.8	8.3	-0.2	-1.3	16.3	3.1	.
CCCCNC(=O)c1ccccc1NC(=O)CCSc1ccccc1	2.7	-25.8	12.5	1.2	3.1	3.0	0.4
CCOC(=O)N1CCN(C(=S)NCCOC)CC1	-23.4	-5.4	12.5	0.0	-3.2	1.3	0.0
CC1CCC(C(C)C)C(OP(=O)(OC2CC(C)CCC2C(C)C)C(O)C(C)C)C1 (stereo unspecified)	.	2.0	.	.	.	.	.
COC(COC(N)=O)C1=C(N2CC2)C(=O)C(C)=C(N2CC2)C1=O (stereo unspecified)	-28.8	1.8	5.6	-0.5	-25.0	.	.
COc1ccc(CCNC(=O)CCc2cc(OC)c(OC)c(OC)c2)cc1	-22.6	6.6	1.4	-0.2	-3.5	-3.3	.
COc1ccc(C(=O)NN=C(Cc2ncc[nH]2)c2ccccc2)cc1	.	-21.6	.	.	.	.	.
COCCNC(=O)c1cnn2c1NC(c1ccco1)CC2C(F)(F)F (stereo unspecified)	-3.0	-3.5	16.7*	-2.3	8.7	3.5	0.3

Source: PubChem (several laboratories)
